Key:
[1] = target: T1, Ephrin type-B receptor 1 (Homo sapiens) (UniProt P54762); conditions: at 10 µM
T1 sequence (whole entry): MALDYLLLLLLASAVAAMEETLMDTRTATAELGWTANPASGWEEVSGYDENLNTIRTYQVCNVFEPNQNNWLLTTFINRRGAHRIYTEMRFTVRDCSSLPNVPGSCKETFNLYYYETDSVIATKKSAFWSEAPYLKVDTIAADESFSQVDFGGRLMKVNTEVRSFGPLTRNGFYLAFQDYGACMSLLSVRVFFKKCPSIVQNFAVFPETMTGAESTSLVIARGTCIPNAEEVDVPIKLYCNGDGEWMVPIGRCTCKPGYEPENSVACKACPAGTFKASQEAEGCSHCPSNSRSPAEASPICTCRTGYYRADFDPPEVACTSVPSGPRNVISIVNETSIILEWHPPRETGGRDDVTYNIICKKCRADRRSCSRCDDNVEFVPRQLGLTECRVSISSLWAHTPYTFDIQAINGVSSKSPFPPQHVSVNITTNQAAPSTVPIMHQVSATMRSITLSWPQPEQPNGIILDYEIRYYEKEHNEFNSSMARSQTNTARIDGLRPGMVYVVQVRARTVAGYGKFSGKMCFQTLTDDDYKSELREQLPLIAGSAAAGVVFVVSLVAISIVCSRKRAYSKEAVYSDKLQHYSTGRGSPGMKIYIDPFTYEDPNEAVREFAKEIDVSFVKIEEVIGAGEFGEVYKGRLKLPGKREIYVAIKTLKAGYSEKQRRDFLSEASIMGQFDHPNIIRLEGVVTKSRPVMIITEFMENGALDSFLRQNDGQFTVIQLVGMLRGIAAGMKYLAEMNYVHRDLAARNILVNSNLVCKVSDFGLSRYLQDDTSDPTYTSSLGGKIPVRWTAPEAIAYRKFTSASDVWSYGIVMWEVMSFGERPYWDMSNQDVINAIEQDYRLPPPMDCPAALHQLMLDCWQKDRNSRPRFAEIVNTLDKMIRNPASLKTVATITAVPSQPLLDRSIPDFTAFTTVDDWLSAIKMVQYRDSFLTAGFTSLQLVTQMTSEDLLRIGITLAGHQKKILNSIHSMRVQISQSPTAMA

[2] = target: T2, Ephrin type-B receptor 2 (Homo sapiens) (UniProt P29323); conditions: at 1 µM
T2 sequence (whole entry): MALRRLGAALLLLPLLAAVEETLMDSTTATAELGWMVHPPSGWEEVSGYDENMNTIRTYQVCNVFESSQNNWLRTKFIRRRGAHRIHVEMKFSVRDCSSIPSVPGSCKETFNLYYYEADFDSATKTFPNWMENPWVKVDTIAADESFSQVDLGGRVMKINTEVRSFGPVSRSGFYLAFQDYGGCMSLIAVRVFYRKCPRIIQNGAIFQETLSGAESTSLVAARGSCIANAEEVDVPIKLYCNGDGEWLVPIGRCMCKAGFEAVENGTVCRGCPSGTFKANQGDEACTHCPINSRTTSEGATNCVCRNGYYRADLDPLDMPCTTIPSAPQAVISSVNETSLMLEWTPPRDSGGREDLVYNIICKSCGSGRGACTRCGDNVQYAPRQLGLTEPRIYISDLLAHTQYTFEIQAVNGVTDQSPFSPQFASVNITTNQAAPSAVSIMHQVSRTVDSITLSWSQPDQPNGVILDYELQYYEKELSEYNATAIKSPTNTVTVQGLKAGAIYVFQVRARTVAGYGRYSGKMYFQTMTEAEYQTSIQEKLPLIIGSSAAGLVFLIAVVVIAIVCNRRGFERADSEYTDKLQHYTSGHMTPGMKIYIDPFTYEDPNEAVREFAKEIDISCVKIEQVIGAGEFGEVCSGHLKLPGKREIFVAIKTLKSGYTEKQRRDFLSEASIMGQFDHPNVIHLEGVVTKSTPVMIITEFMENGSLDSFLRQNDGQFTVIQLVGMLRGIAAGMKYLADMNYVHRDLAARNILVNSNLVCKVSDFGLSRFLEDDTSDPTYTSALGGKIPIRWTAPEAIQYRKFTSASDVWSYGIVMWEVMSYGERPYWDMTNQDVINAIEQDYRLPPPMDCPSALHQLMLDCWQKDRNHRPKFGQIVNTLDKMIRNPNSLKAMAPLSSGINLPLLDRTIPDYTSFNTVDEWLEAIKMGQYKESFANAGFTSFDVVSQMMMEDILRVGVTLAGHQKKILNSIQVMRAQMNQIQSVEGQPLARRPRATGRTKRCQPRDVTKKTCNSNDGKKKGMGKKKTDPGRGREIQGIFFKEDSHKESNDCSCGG

[3] = target: T2, Ephrin type-B receptor 2 (Homo sapiens); conditions: at 10 µM
[4] = target: T3, Ephrin type-B receptor 3 (Homo sapiens) (UniProt P54753); conditions: at 1 µM
T3 sequence (whole entry): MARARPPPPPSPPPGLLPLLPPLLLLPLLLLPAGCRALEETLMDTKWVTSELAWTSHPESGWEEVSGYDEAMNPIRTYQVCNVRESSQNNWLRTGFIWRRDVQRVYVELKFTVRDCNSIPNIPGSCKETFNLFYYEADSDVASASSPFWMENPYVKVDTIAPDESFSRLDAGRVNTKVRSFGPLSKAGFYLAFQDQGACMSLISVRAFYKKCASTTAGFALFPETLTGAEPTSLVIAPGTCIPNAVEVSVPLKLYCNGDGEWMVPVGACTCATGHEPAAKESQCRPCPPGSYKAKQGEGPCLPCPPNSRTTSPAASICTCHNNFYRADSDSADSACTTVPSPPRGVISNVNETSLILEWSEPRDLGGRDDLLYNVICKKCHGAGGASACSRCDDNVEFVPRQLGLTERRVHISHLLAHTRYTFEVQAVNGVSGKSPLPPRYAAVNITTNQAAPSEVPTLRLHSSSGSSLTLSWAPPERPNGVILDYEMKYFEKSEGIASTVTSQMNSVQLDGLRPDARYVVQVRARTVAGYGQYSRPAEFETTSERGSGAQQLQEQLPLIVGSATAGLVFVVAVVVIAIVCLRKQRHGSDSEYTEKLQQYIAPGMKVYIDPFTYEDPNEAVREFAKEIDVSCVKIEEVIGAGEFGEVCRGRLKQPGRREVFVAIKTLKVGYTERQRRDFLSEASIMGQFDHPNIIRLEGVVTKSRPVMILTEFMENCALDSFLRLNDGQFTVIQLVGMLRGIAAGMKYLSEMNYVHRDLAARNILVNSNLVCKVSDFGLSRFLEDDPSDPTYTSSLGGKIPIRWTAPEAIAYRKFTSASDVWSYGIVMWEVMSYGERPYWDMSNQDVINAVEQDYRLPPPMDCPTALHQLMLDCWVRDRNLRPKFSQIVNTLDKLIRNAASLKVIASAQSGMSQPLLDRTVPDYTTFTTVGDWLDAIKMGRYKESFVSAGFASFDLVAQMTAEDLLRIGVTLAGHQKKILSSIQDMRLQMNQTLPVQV

[5] = target: T3, Ephrin type-B receptor 3 (Homo sapiens); conditions: at 10 µM
[6] = target: T4, Ephrin type-B receptor 4 (Homo sapiens) (UniProt P54760); conditions: at 1 µM
T4 sequence (whole entry): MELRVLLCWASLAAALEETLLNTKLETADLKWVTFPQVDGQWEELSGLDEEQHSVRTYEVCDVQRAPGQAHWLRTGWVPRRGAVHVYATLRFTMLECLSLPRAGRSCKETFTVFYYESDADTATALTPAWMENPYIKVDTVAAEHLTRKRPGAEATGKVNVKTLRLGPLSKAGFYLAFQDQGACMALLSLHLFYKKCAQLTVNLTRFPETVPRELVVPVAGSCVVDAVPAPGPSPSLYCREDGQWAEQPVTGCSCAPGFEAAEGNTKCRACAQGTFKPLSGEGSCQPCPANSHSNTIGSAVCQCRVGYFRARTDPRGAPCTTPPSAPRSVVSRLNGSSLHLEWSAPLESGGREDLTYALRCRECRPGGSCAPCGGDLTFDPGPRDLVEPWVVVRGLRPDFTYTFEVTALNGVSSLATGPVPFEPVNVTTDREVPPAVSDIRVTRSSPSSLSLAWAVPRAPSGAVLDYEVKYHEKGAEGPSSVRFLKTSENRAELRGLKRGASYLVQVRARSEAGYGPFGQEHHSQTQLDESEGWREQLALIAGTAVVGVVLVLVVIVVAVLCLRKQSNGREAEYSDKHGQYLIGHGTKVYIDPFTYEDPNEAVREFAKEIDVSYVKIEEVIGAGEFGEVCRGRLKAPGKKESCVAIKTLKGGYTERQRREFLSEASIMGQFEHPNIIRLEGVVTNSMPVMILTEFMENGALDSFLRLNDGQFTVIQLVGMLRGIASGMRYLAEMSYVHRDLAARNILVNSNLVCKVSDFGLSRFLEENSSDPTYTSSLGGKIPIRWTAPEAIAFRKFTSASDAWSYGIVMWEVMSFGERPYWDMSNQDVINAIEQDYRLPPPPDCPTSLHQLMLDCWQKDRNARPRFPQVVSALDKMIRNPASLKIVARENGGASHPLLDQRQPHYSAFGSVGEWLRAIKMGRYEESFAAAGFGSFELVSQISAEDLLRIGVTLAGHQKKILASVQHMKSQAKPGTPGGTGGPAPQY

[7] = target: T4, Ephrin type-B receptor 4 (Homo sapiens); conditions: at 10 µM
[8] = target: Receptor tyrosine-protein kinase erbB-4 (Homo sapiens) (UniProt Q15303); conditions: at 1 µM
[9] = target: Receptor tyrosine-protein kinase erbB-4 (Homo sapiens) (UniProt Q15303); conditions: at 10 µM
[10] = target: Focal adhesion kinase 1 (Homo sapiens) (UniProt Q05397); conditions: at 1 µM
Chain of Focal adhesion kinase 1 (Homo sapiens) (Q05397 2-1052 limits assumed): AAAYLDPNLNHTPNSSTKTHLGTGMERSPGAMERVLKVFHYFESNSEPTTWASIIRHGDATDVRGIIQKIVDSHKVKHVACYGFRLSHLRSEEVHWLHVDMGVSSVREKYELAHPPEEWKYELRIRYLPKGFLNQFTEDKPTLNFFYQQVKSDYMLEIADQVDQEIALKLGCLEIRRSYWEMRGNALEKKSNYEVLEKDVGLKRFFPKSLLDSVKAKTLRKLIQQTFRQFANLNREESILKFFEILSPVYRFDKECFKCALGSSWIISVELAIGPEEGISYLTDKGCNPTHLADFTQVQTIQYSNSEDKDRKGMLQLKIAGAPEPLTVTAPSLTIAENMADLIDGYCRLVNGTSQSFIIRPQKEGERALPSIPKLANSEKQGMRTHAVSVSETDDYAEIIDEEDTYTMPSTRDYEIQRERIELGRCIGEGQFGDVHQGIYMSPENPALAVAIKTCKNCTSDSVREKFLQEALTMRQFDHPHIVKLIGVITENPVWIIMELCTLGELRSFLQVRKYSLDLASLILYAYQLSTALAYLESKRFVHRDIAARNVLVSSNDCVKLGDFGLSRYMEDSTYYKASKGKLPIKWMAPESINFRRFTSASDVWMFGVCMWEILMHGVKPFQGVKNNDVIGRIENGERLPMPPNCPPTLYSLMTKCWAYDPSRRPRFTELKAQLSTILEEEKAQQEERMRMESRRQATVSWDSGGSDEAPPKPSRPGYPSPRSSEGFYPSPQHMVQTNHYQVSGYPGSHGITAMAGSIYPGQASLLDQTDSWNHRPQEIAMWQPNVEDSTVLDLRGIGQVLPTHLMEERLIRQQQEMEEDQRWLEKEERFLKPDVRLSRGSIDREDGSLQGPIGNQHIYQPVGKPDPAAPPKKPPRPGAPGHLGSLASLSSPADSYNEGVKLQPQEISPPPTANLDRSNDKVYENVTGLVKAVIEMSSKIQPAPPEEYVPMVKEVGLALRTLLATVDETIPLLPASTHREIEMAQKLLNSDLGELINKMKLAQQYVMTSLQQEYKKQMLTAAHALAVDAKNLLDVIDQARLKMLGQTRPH

Chain of Receptor tyrosine-protein kinase erbB-4 (Homo sapiens) (Q15303 whole entry): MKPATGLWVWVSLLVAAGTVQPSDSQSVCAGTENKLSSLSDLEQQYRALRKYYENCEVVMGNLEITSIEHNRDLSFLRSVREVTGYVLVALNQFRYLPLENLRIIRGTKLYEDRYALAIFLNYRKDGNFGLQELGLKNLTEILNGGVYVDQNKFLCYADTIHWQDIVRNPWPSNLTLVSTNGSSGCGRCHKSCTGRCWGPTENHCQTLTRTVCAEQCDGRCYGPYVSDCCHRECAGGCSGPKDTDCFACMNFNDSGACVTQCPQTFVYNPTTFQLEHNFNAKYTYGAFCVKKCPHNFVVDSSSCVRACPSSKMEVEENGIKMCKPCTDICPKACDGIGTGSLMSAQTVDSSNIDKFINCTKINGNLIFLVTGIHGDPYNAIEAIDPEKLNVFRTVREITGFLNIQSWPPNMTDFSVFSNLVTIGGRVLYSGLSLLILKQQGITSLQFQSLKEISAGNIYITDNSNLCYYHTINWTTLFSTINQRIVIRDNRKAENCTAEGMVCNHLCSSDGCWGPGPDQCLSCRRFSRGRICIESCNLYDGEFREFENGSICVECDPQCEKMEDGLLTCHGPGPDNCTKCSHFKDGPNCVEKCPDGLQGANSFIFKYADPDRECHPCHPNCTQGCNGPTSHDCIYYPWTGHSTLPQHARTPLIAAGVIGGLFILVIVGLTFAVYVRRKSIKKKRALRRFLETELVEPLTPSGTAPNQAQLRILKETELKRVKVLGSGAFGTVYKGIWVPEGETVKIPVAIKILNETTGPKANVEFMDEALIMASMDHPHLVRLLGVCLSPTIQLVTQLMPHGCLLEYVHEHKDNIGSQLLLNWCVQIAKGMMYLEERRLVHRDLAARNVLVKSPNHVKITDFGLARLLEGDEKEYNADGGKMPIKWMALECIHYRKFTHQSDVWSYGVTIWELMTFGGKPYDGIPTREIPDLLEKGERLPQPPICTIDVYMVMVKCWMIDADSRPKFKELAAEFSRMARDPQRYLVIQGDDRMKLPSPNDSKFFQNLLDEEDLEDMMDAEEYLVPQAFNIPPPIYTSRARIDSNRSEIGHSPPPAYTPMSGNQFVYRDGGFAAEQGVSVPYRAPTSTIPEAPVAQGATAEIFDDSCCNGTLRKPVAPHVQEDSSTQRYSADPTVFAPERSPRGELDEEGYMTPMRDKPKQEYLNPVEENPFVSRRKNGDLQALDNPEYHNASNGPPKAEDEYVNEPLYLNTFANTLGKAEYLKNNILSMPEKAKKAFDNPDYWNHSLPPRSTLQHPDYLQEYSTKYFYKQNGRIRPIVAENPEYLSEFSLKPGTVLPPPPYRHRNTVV

## O=C1Nc2cc(Br)ccc2/C1=C1/Nc2ccccc2/C1=N\O
[1]
  residual activity: 42%
[2]
  residual activity: 33%
[3]
  residual activity: 22%
[4]
  residual activity: 100% (inactive)
[5]
  residual activity: 95%
[6]
  residual activity: 17%
[7]
  residual activity: 4%
[8]
  residual activity: 84%
[9]
  residual activity: 88%
[10]
  residual activity: 59%

Reference: ChEMBL document CHEMBL2218924, “A broad activity screen in support of a chemogenomic map for kinase signalling research and drug discovery” (Biochem J, 2013)
